PubChem BioAssay (NCI)
The panel holds about 79,000 compounds, 15% with a hit somewhere; the sample as a whole holds those more often. Active and inactive are the calls of the source. No stated cut-off is given here; in the data, active means growth inhibition above about 70%; inactive means the rest.

Columns and labels:
[1] = NCI Yeast Anticancer Drug Screen. Data for the rad50 strain (AID 155);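 further: 0% = growth of vehicle-only cultures of the same strain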; details: S. cerevisiae rad50 strain growth inhibition; at 50.0 µM; stronger effect = higher value
Procedure, shortened: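 Yeast carrying a defined DNA repair defect were exposed to test compounds, and growth was compared with vehicle-treated controls to give percent inhibition.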

[2] = NCI Yeast Anticancer Drug Screen. Data for the mec2-1 strain (AID 157); details: S. cerevisiae mec2-1 strain, at 50.0 µM, stronger effect = higher value
Procedure, shortened: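 Compounds were applied to mec2-1 yeast cells. Their growth was then compared with that of vehicle-treated cultures to give growth inhibition.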

[3] = NCI Yeast Anticancer Drug Screen. Data for the sgs1 mgt1 strain (AID 161);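 further: 0% = growth of cultures given vehicle only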; details: S. cerevisiae sgs1 mgt1 strain, at 50.0 µM, stronger effect = higher value
Procedure, shortened: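 Percent growth inhibition was derived by comparing compound-exposed mutant yeast with vehicle-exposed cultures. The strain carries alterations in DNA damage repair.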

[4] = NCI Yeast Anticancer Drug Screen. Data for the cln2 rad14 strain (AID 165);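 further: 0% = growth equal to vehicle treated cultures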; details: S. cerevisiae cln2 rad14 strain, at 50.0 µM, stronger effect = higher value
Procedure, shortened: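 Strain: cln2 rad14 yeast, altered in cell cycle control and DNA damage repair. Read-out: growth inhibition vs vehicle.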

[5] = NCI Yeast Anticancer Drug Screen. Data for the bub3 strain (AID 167); details: S. cerevisiae bub3 mutant strain, at 50.0 µM, stronger effect = higher value
Procedure, shortened: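 Compounds were applied to a genetically altered yeast strain carrying a cell-cycle control defect. Growth inhibition was scored against vehicle-treated controls.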

[6] = NCI Yeast Anticancer Drug Screen. Data for the mlh1 rad18 strain (AID 175); details: S. cerevisiae mlh1 rad18 strain growth inhibition; at 50.0 µM; stronger effect = higher value
Procedure, shortened: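 A repair-deficient yeast strain is exposed to test compound, and growth is scored relative to vehicle-treated controls.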

Measured: growth inhibition

O=C(O)C1CC2(CCC1c1ccccc1)SCCS2 (configuration not stated)
inactive: [1] 6.7% | [2] 1.15% | [3] 12.1% | [4] 13.6% | [5] 6.5% | [6] -9.85%

O=C(C[n+]1cc(Br)cc(Br)c1)c1ccc(Br)cc1
inactive: [1] -16.9% | [2] -0.15% | [3] -0.05% | [4] -0.9% | [5] -4.95% | [6] 37.9%

COC1=CC(=O)c2nc3ccccc3c3ccnc1c23
inactive: [4] 51.2%
active: [1] 87% | [2] 76.1% | [3] 83.2% | [5] 87.3% | [6] 87.2%

N#CC1OC1c1ccccn1 (configuration not stated)
inactive: [1] -6.25% | [2] 7.05% | [3] -12.3% | [4] 9.05% | [5] 5.35% | [6] -21.6%

Cc1nc2ccc(C(F)(F)F)cc2nc1Nc1ccc(Cl)c(Cl)c1
inactive: [1] 20.2% | [2] 27.4% | [3] 47.6% | [4] 15.2% | [5] 6.95% | [6] 34%

CC(=O)Nc1ccc(C2SCc3nc4ccccc4n32)cc1 (configuration not stated)
inactive: [1] -21.5% | [2] -11.1% | [3] -32.5% | [4] -34.2% | [5] -24.9% | [6] -48.8%

Cc1cc(Cl)ccc1NC(N)=O
inactive: [1] -5.95% | [2] -20.3% | [3] 5.15% | [4] 22.4% | [5] -3.7% | [6] -1.85%

N#CSc1nc[nH]c1C(N)=O
inactive: [1] -38.2% | [2] -12.4% | [3] 3.45% | [4] -16.6% | [5] -26.3% | [6] -4.4%

CN(C)CC(CN(C)C)C(=O)/C=C/c1ccc(O)cc1
inactive: [1] 1.4% | [2] -2.25% | [3] 6.05% | [4] 6.35% | [5] 22.4% | [6] 5.5%

N#CCCn1[nH]c(=O)c(Cl)c(Cl)c1=O
inactive: [1] 6.95% | [2] 4.6% | [3] -3.9% | [4] -6.8% | [5] 4.15% | [6] -3.3%

[N-]=[N+]=Nc1ccccc1Oc1ccccc1
inactive: [1] 9.85% | [2] -18.1% | [3] 5.15% | [4] 17.7% | [5] -16.6% | [6] 10.5%

CC(C)CCCC(C)C1CCC2(C)C3CCC4C(C)(C)C(OCC(C)(C)C)CCC4(C)C3CCC12C (configuration not stated)
inactive: [1] 34% | [2] -5.5% | [3] 4.7% | [4] 7.3% | [5] -0.15% | [6] -5.4%

Cc1nc2sc(CCl)nn2c(=O)c1Cl
inactive: [1] 16.1% | [2] 34% | [3] 14.6% | [4] 17.9% | [5] 21.2% | [6] 10.8%

Cc1ccccc1/C=N/NC(=O)c1cccc2ccccc12
inactive: [1] -6.85% | [2] 0.8% | [3] -10.8% | [4] -23% | [5] 0.75% | [6] 0.6%

Cc1[nH]c(-c2ccccc2)c2nc(N(C)C)oc(=O)c12
inactive: [1] -11.4% | [2] 29.3% | [3] 17.4% | [4] 10.5% | [5] 34.1% | [6] -5.25%

O=C1NC2OCC(O)C(O1)C2O (configuration not stated)
inactive: [1] 3.85% | [2] 1% | [3] -13.3% | [4] 7.75% | [5] -2.25% | [6] 16.3%

Cc1ccccc1C1OC(=O)c2ccc3ccccc3c21 (configuration not stated)
inactive: [1] 10.6% | [2] 1.8% | [3] 14.4% | [4] 7.95% | [5] 1.45% | [6] 6.55%

Cc1[nH]c(=O)[nH]c(=O)c1/C=C/C(=O)NC(CO)CSC(C)C (configuration not stated)
inactive: [1] -2% | [2] 27.1% | [3] -7.75% | [4] -3.9% | [5] 8.4% | [6] 9.55%

CC(C(N)=O)C(=O)c1ccccc1 (configuration not stated)
inactive: [1] 9.9% | [2] -12.4% | [3] -24.3% | [4] -7.15% | [5] -21.2% | [6] 0.15%

O=S1(=O)CCCCc2ccccc21
inactive: [1] 7.35% | [2] -0.75% | [3] 3.75% | [4] -9.35% | [5] 1.85% | [6] -23.2%

CC1=CC(=O)[C@@H]2C[C@H]1C2(C)C
inactive: [1] 15.3% | [2] 12.8% | [3] -33.9% | [4] -2.9% | [5] -2.1% | [6] 22.2%

O=NN(C(=O)NCCCl)c1[nH]c(=O)ncc1I
inactive: [1] -8.65% | [2] -9.7% | [3] -13.9% | [4] -25.2% | [5] 3.05% | [6] -6.1%

COC(=O)C1OC1C(=O)OC (configuration not stated)
inactive: [1] -17.4% | [2] -26.5% | [3] 1.15% | [4] -28.9% | [5] 12.3% | [6] 1.6%

O=C1OC(c2cccc(Cl)c2)=N/C1=C\c1ccc(Cl)cc1
inactive: [1] 20.4% | [2] 16.6% | [3] 16.6% | [4] 11.2% | [5] 7.5% | [6] 0.6%

CSC(N)=NC1CCCCC1
inactive: [1] -7.35% | [2] 0.1% | [3] -6.05% | [4] -30.4% | [5] 35.9% | [6] 6.15%

Cc1cccc(-c2nc3sc(-c4cccc(C)n4)nc3s2)n1
inactive: [1] -9.7% | [2] 3.05% | [3] -13.3% | [4] -29.6% | [5] 4.05% | [6] -16.3%

CCCCCCCCCCCCCCCCS(=O)(=O)c1ccc(S(=O)(=O)CS(C)(=O)=O)cc1[N+](=O)[O-]
inactive: [1] -5.55% | [2] -16.2% | [3] 9.85% | [4] 0.85% | [5] 21.1% | [6] 15.3%

CCSc1ccc2c3c(cccc13)C(=O)N(CCc1ccccn1)C2=O
inactive: [1] -0.6% | [2] -14.1% | [3] 11.8% | [4] 2.25% | [5] 6.2% | [6] 2.8%

N/N=C(/c1ccc(Cl)cc1)N1CCOCC1
inactive: [1] 15.4% | [2] 1.1% | [3] 3.8% | [4] -8.6% | [5] -18% | [6] 5.35%

CCN(CC)CCC(C)C(Cc1cccs1)OC(C)=O (configuration not stated)
inactive: [1] 4.1% | [2] -3.9% | [3] -2.95% | [4] -39% | [5] 35.2% | [6] 5.6%

COc1ccc(/C=N/Nc2nc3ccccc3c(=O)n2-c2ccccc2)c(OCc2ccccc2)c1
inactive: [1] 4.7% | [2] 5.2% | [3] 5.5% | [4] -0.1% | [5] 9% | [6] 9.85%

N#Cc1n[nH]n(C2CCCCC2)c1=O
inactive: [1] -29.4% | [2] -12.8% | [3] -13.3% | [4] -0.3% | [5] -20.1% | [6] -14.2%

CCOC(=O)C(O)Cc1ccc(N)cc1 (configuration not stated)
inactive: [1] 5.8% | [2] 12.2% | [3] 12.3% | [4] 9.85% | [5] 12.8% | [6] 2.85%

CSc1ccc(C(N)=O)cn1
inactive: [1] -1.2% | [2] -12.2% | [3] -7.05% | [4] -36% | [5] -22.1% | [6] 1.15%

O=C(Cc1ccc(Cl)cc1)NCCc1ccccc1
inactive: [1] -1.4% | [2] -14.6% | [3] -5.15% | [4] 32.9% | [5] 18.4% | [6] 7.3%

C=CC(C)C1C(C)C(Cl)CC(Cl)C1OC(=O)c1ccccc1 (configuration not stated)
inactive: [1] 14.1% | [2] -0.65% | [3] 10.7% | [4] -2.3% | [5] 17.8% | [6] -11.3%

CC(=O)Nc1cc(N)cc(C(=O)O)c1
inactive: [1] 37% | [2] -0.9% | [3] 9.15% | [4] 9.75% | [5] -33.9% | [6] -7.5%

Nc1nc(N)c2ncn(Cc3c(Cl)cccc3Cl)c2n1
inactive: [1] -3.75% | [2] -3.95% | [3] 1.9% | [4] 6.8% | [5] 4.15% | [6] -9.65%

C=CCCc1cc(OC)ccc1C(=O)C(C)C
inactive: [1] 4.3% | [2] -17.8% | [3] -20.1% | [4] -20.8% | [5] 0.2% | [6] -12.6%

CC(=O)c1ccccc1C
inactive: [1] -32.6% | [2] -69.5% | [3] -43.7% | [4] -1.25% | [5] -38.1% | [6] -22.3%

CCc1cccc2[nH]c3cc([N+](=O)[O-])ccc3c12
inactive: [1] 12% | [2] -13.8% | [3] 2.5% | [4] -22.8% | [5] -0.4% | [6] 15.7%

Cc1ncc([N+](=O)[O-])n1CCNC(=O)CCCCn1ccnc1[N+](=O)[O-]
inactive: [1] 5% | [2] -3.75% | [3] -8.6% | [4] 15.1% | [5] 7.15% | [6] -45%
